Shown are actives, neighbours in structure and some others; about 8.9% of the full set was active somewhere.
IMPase cell inh = IMPase inhibition in cells. P97697. CHO-M1 cells, IP1 accumulation, HTRF TR-FRET ratio. inhibition (IP1 accumulation), % at 46.1 µM. 120,000 tested, under 10 active. AID 901; active means well fitted curve in the direction sought with a large enough effect in the signal ratio, not every such curve was filed as active; inconclusive means small, poorly fitted or top-dose-only effect, or a change in a side signal; inactive means no such curve, though single readings can be large or run the other way; the % refers to the signal ratio;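 further: cells stimulated with carbachol in lithium chloride buffer; plate controls were DMSO basal wells for no effect and reference inhibitor wells for full effect; higher means more IMPase inhibition seen as more IP1 and lower FRET ratio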
Target sequence (P97697 whole entry, looked up): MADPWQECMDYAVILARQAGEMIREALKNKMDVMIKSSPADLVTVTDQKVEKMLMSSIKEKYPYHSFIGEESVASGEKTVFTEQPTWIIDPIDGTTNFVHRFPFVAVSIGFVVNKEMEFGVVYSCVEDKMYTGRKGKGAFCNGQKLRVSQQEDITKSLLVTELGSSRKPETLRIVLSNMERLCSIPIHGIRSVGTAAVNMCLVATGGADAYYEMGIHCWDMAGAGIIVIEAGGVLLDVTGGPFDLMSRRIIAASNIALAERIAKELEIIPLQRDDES
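Cellular IMPase inhibition is scored as a rise in cytosolic IP1, detected by competitive TR-FRET between d2-labelled IP1 and a europium anti-IP1 antibody. M1-expressing CHO cells were stimulated with carbachol for 30 min at 37C, with lithium (50 mM LiCl) present in the buffer.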
HPGD inh = blocks human HPGD enzyme activity; purified HPGD, NADH fluorescence kinetic, PGE2 substrate; hit rate 4.3% among 150,000; Potency, µM, for the others: top-dose activity change, negative = inhibition, most hits filed as inhibitors; P15428; active means well fitted inhibition curve with a large enough effect, not every such curve was filed as active; inconclusive means small, poorly fitted or top-dose-only effect, or another doubt; inactive means no such curve, though single readings can be large or run the other way; further: potency means the concentration at half of the fitted maximal effect
Target sequence (P15428 whole entry, looked up): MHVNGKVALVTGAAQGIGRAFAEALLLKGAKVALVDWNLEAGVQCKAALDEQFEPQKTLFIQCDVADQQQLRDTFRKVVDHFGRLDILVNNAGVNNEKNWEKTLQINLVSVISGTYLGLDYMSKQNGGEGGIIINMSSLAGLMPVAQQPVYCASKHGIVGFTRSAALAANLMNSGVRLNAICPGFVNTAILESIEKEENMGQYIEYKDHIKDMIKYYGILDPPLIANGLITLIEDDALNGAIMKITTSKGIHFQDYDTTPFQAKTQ
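NADH formation kinetics: reaction with 30 uM PGE2 and 1 mM NAD+ (final), 20 nM enzyme, Tris-HCl pH 8 with Tween 20, after 15 min compound preincubation at room temperature. Fluorescence change, last versus first of five reads.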
ALDH1A1 inh = inhibitors of human aldehyde dehydrogenase 1A1 | P00352 | Purified ALDH1A1, NADH fluorescence, propionaldehyde substrate | Potency, µM (top dose mostly 75.3 µM), for inactives: at the highest dose activity, negative = inhibition, most hits filed as inhibitors | hit rate 7.3% among 220,000 | AID 1030; active means well fitted inhibition curve with a large enough effect, not every such curve was filed as active; inconclusive means small, poorly fitted or top-dose-only effect, or another doubt; inactive means no such curve, though single readings can be large or run the other way;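 further: potency means the concentration at half of the fitted maximal effect; plate controls were no enzyme wells and a reference inhibitor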
NPSR antagonist = neuropeptide S receptor (human) antagonism, cAMP. Q6W5P4. CHO-NPSR cells, cAMP TR-FRET, antagonist mode. Potency, µM (top dose mostly 38.3 µM), without a hit: at the highest dose activity change, negative = inhibition, usual class: inhibitors. hit rate 1% among 220,000. AID 1461; further: potency means the concentration at half of the fitted maximal effect; nearly all actives have a fitted effect of over 50% in size
ALOX12 inhib = 12-hLO (ALOX12) enzyme inhibition; P18054; purified 12-hLO, xylenol orange hydroperoxide absorbance; hit rate 0.12% among 150,000; Potency, µM (highest dose often 57.1 µM), for inactives: top-dose activity change, negative = inhibition, usual class: inhibitors; AID 1452; further: potency means the concentration at half of the fitted maximal effect; nearly all actives have a fitted effect of over 55% in size
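Hydroperoxide formation by human 12-lipoxygenase from 40 uM arachidonic acid was followed colorimetrically via ferric-xylenol orange complex, using the 573/405 nm absorbance ratio. Enzyme concentration was 150 nM, with 30 min reaction at room temperature.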
IMPase Li inh = membrane-permeable IMPase blocker, potentiated with lithium. CHO-M1 cells, IP1 TR-FRET (IP-One), carbachol + lithium. Potency, µM (doses to about 59.4 µM), for the others: at the top dose activity, negative = IMPase inhibition, most hits filed as inhibitors. hit rate 0.35% among 210,000;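 further: IP1 builds up when IMPase is blocked and the TR-FRET signal falls; potency means the concentration at half of the fitted maximal effect; plate controls were basal vehicle for no effect and high inhibitor control for full effect; nearly all actives have a fitted effect of over 50% in size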
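CHO cells stably expressing M1 receptor (2000/well) were cultured 16–30 h, then exposed to compounds with a small lithium addition for 30 min at 37C. IP1 was measured by TR-FRET competition; AC50 from Hill fits.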
* marks the source's active call; other numbers are inactive results; [ ] = another dose, or the depositor's remark. Unless noted, the call rests on the fitted dose curve; in most records, active means well fitted curve in the direction sought with a large enough effect; inconclusive means small, poorly fitted or top-dose-only effect, or another doubt; inactive means no such curve, though single readings can be large; an effect the other way counts as inactive or inconclusive. Unless noted, on the % scale 0 is the no-effect control and ±100 the full control effect.

Screening O=C(NCCCN1CCOCC1)c1ccc(Br)cc1 returned IMPase cell inh 9.4, HPGD inh -9.8%, ALDH1A1 inh 0.0%, NPSR antagonist -5.3%[46.1 µM], ALOX12 inhib 4.7% and IMPase Li inh -6.2%[38.3 µM].
`CN(c1cccc(NS(=O)(=O)c2cccc([N+](=O)[O-])c2)c1)S(C)(=O)=O` gave ALDH1A1 inh inconclusive, NPSR antagonist 5.7% and IMPase Li inh 8.6%.
`CC(C)Cn1c(N)c(C(=O)COC(=O)c2cnc(Cl)c(Cl)c2)c(=O)n(C)c1=O` gave ALDH1A1 inh 0.447µM*, NPSR antagonist -49.2% and IMPase Li inh 25.8%.
O=C(NCc1ccc(F)cc1)C1Cc2ccccc2CN1C(=O)c1ccco1 (stereo not drawn) was read as ALDH1A1 inh 7.0%, NPSR antagonist 1.7% and IMPase Li inh -1.7%.
CCn1c(-c2ccc(-c3ccccc3)cc2)c[nH]c1=S was read as IMPase cell inh -5.8, HPGD inh inconclusive, ALDH1A1 inh inconclusive, NPSR antagonist -15.9%[46.1 µM], ALOX12 inhib -26.3% and IMPase Li inh 29.7%[38.3 µM].
Screening CC(=O)N1CCc2cc(S(=O)(=O)NC(C(=O)NC3CCCc4ccccc43)C(C)C)ccc21 (stereo not drawn) returned IMPase cell inh 28.3, HPGD inh inconclusive, ALDH1A1 inh 13.4%, NPSR antagonist -10.5%[46.1 µM], ALOX12 inhib 1.6% and IMPase Li inh 12.2%[38.3 µM].
For COc1ccc(C2C(=O)c3ccccc3C2=O)cc1OC the results were ALDH1A1 inh -2.9%, NPSR antagonist 12.6µM* and IMPase Li inh 43.6%.
`N#C/C(=C/c1ccc(Br)o1)C(N)=O` gave HPGD inh -16.7%, ALDH1A1 inh -7.0%, NPSR antagonist -9.2%[46.1 µM], ALOX12 inhib -1.3% and IMPase Li inh 1.5%.
Screening CN1CCN(c2oc(-c3ccco3)nc2S(=O)(=O)c2ccccc2)CC1 returned IMPase cell inh 8.1, HPGD inh -15.8%, ALDH1A1 inh 28.2µM*, NPSR antagonist 9.8%[7.67 µM], ALOX12 inhib 1.4% and IMPase Li inh -12.9%[38.3 µM].
Screening COc1cccc(N2C(=O)C(c3ccccc3)=C(c3nc4ccccc4s3)C2NC(C)=O)c1 (stereo not drawn) returned IMPase cell inh 8.1, HPGD inh -18.0%, ALDH1A1 inh inconclusive, NPSR antagonist -23.8%[46.1 µM], ALOX12 inhib -14.5% and IMPase Li inh 42.2%[38.3 µM].
CCOc1ccc(N2C(=O)CC(N3CCN(C(=O)c4ccco4)CC3)C2=O)cc1 (stereo not drawn) was read as IMPase cell inh -1.3, HPGD inh -3.5%, ALDH1A1 inh 8.91µM*, NPSR antagonist -21.6%[46.1 µM], ALOX12 inhib -3.4% and IMPase Li inh -7.2%[38.3 µM].
For CCN(CC)S(=O)(=O)c1ccc(OC)c(NC(=O)c2cccs2)c1 the results were ALDH1A1 inh inconclusive, NPSR antagonist 25.9% and IMPase Li inh 19.0%.
For CN(C)S(=O)(=O)c1cccc(C(=O)C2=C3SC=C(c4ccccc4)N3CC2)c1 the results were IMPase cell inh 4.8, HPGD inh -25.2%, ALDH1A1 inh 2µM*, NPSR antagonist -7.6%[46.1 µM], ALOX12 inhib -9.6% and IMPase Li inh 1.9%[38.3 µM].
For NC(=O)c1c(NC(=S)Nc2ccccc2)sc2c1CCCC2 the results were ALDH1A1 inh 7.94µM*, NPSR antagonist -10.3% and IMPase Li inh -12.4%.
Screening CCN(CC)S(=O)(=O)c1cccc(C(=O)N2CCCCC2)c1 returned IMPase cell inh -12.2, HPGD inh -8.5%, ALDH1A1 inh -1.7%, NPSR antagonist -9.9%[46.1 µM], ALOX12 inhib 0.1% and IMPase Li inh 4.4%[38.3 µM].
Screening Cc1ccc(C(=O)OCC(=O)c2ccc(Cl)s2)s1 returned IMPase cell inh 0.8, HPGD inh 15.8µM*, ALDH1A1 inh inconclusive, NPSR antagonist -8.2%[46.1 µM], ALOX12 inhib -3.6% and IMPase Li inh -21.2%[38.3 µM].
`Cn1cnc([N+](=O)[O-])c1Sc1nnc(-c2cccnc2)n1C` gave HPGD inh -0.2%, ALDH1A1 inh -7.0%[13.5 µM], NPSR antagonist 1.0%, ALOX12 inhib 0.2%[11.4 µM] and IMPase Li inh 1.7%.
`COc1ccc(Cn2c(=O)[nH]c3cc(C(=O)NCCCN4CCCCC4)ccc3c2=O)cc1` gave IMPase cell inh 11.2, HPGD inh -11.0%, ALDH1A1 inh 5.7%, NPSR antagonist -9.5%[46.1 µM], ALOX12 inhib -0.6% and IMPase Li inh -1.9%[38.3 µM].
For Cc1cc(C(=O)NCCC2=CCCCC2)ccc1[N+](=O)[O-] the results were ALDH1A1 inh 25.1µM*, NPSR antagonist 19.8% and IMPase Li inh 8.8%.

Bioassay records (PubChem BioAssay)
